# According to PubChem BioAssay (NCI):
# Compounds without any hit were thinned out: in the full panel of roughly 83,000, 20% have a hit.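 How to read the values: 0–100, growth inhibition (40 = 60% inhibited); 0, no net growth; -100 to 0, cell death (-40 = 40% of starting cells died; -100 = all dead).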 A number with no mark means an inactive call. Activity calls are given as the source filed them. The calls were made as follows: active = growth percent below 10; inactive = the rest.
# How the values were obtained:
# Experiment in all cases: NCI-60 one-dose screen, 48 h (100 = growth as untreated, 0 = no growth, -100 = all killed)
# Conditions in all cases: 10 µM unless noted
# HCT-15 colon = test system: HCT-15 colon
# HT29 colon = test system: HT29 colon
# SNB-75 CNS = test system: SNB-75 CNS
# SNB-19 CNS = test system: SNB-19 CNS
# U251 CNS = test system: U251 CNS
# PC-3 prostate = test system: PC-3 prostate
# SK-MEL-5 melanoma = test system: SK-MEL-5 melanoma
# UACC-62 melanoma = test system: UACC-62 melanoma
# LOX IMVI melanoma = test system: LOX IMVI melanoma
# SK-MEL-28 melanoma = test system: SK-MEL-28 melanoma
Structure (SMILES),growth (HCT-15 colon),growth (HT29 colon),growth (SNB-75 CNS),growth (SNB-19 CNS),growth (U251 CNS),growth (PC-3 prostate),growth (SK-MEL-5 melanoma),growth (UACC-62 melanoma),growth (LOX IMVI melanoma),growth (SK-MEL-28 melanoma)
Cc1ccc(C2CC(c3nc(-c4ccc(Cl)cc4)oc3C)=NN2C(=O)c2ccncc2)cc1 (stereo not given),83.7%,86.9%,82.1%,77.2%,87.7%,73.2%,92.4%,72.3%,86%,92.4%
O=C1/C(=C\c2ccccn2)c2ccccc2N1c1c(Cl)cccc1Cl,12.6%,10.8%,-28.2% (active),34.8%,-2.48% (active),31.4%,23.7%,24.9%,-89.2% (active),14.6%
CCOC(=O)c1c(C)c2c(n1Cc1ccccc1)CSCC2=O,11.7% [100 µM],7.91% [100 µM] (active),-13.9% [100 µM] (active),13.8% [100 µM],17.5% [100 µM],7.17% [100 µM] (active),-86.5% [100 µM] (active),-35.4% [100 µM] (active),-24.4% [100 µM] (active),27.8% [100 µM]
Clc1ccccc1-c1cnn2cc(-c3ccccc3)cnc12,70.1%,73.4%,74.2%,71%,82.9%,86.4%,93.2%,65.9%,94.6%,88.3%
Nc1nc(N)c2c(n1)NC(c1cccc(Nc3ccnc4cc(C(F)(F)F)ccc34)c1)CC(c1ccccc1)=N2 (stereo not given),23.7%,8.53% (active),48.1%,64.4%,36.5%,39.2%,21.9%,73.8%,45.6%,84%
COc1ccc(-c2nc(-c3cn(C)c4ncccc34)cs2)cc1,-1.17% [100 µM] (active),-63.2% [100 µM] (active),-3.6% [100 µM] (active),23.2% [100 µM],3.9% [100 µM] (active),-28.2% [100 µM] (active),-83.4% [100 µM] (active),-20.1% [100 µM] (active),-47.1% [100 µM] (active),37.9% [100 µM]
Nc1nc(N)c2c(n1)NC(c1cccc(Nc3ccnc4cc(C(F)(F)F)ccc34)c1)CC(c1ccc(Br)cc1)=N2 (stereo not given),19.5%,10.9%,57.2%,66.4%,44.7%,36.6%,48.1%,77.9%,24.6%,73.6%
COc1ccc(C(=O)Cn2c(C(=O)c3ccc(OC)cc3)nc3ccccc32)cc1,15.9%,14.9%,10.4%,48.8%,18.3%,34.2%,23.5%,13.9%,38.8%,42.8%
COc1ccc(/C=C(/C(=O)n2cnnn2)c2cc(OC)c(OC)c(OC)c2)cc1,15.5%,8.2% (active),15.4%,17.4%,17.9%,13.1%,15.2%,20.1%,37%,43.8%
Cc1ccc(C(=O)Nc2cccc(C#Cc3cccc4[nH]nc(N)c34)c2)cc1C(F)(F)F,48.9%,27.3%,88.4%,113%,81.5%,69.8%,73.3%,41.1%,25.4%,41.7%
CC(C)(C)c1cc(Cl)c(O)c(CNCCO)c1,99.7%,107%,90.1%,113%,112%,112%,100%,107%,101%,103%
COC(=O)CCC/C=C\C[C@H]1C=CC(=O)/C1=C/C[C@@H](O)C/C=C\CC(F)(F)F,-18.5% (active),-42.6% (active),68.3%,33.7%,-69.1% (active),-16.2% (active),-89.7% (active),-37.2% (active),-82.7% (active),-25.5% (active)
COc1cccc(Nc2ncnc3cc(NC(=O)CCl)ccc23)c1,-43.2% (active),-79.5% (active),-79.9% (active),-38.6% (active),-99.2% (active),-80.3% (active),-85.8% (active),-67.5% (active),-74.6% (active),-33.7% (active)
N#CSc1c[nH]c2cccc(/C=C/C(=O)/C=C(O)/C=C/c3cccc4[nH]cc(SC#N)c34)c12,-79.1% (active),-62.7% (active),-23.1% (active),-80.6% (active),-91.9% (active),-53% (active),-87.5% (active),-65.4% (active),-94.8% (active),-68.2% (active)
COc1ccc(C2CC(c3cc(OC)c(OC)c(OC)c3)=NO2)cc1OCCCCOc1cc2c(cc1OC)C(=O)N1CCC[C@H]1C=N2 (stereo not given in full),39.8%,-13.9% (active),-14.2% (active),16.5%,4.05% (active),45.8%,-79.6% (active),-67.8% (active),-39.7% (active),-23.1% (active)
Cc1[nH]c(C2CC(c3ccc(C(F)(F)F)c(F)c3)=NN2c2ccccc2)c(C)c1C(=O)NCC(F)(F)F (stereo not given),76.2%,84.6%,82.5%,85.6%,91%,74.6%,95.7%,75.5%,88.6%,96.9%
CCNc1nc(O)c(/C=C2\C=Nc3ncccc32)s1,16%,4.26% (active),-71.8% (active),9.99% (active),-9.45% (active),2.3% (active),9.15% (active),-16% (active),1.75% (active),-17.2% (active)
O=C(N/N=C/c1cc(Cl)ccc1O)c1ccccc1Nc1ccnc(C(F)(F)F)c1,30.4%,39.2%,57.6%,21%,16.7%,32.9%,2.92% (active),-12% (active),13.2%,59.1%
O=C1Nc2c(C(=O)O)cccc2/C1=N/c1n[nH]c(=S)s1,88.8%,105%,98.8%,95.1%,84.9%,84.2%,102%,49.6%,61.2%,107%
O=C1Nc2ccccc2/C1=C/c1cccn1C(=O)c1ccc(Cl)s1,17.8%,80.5%,63.6%,28.4%,22.3%,33%,69.8%,94.9%,79.2%,113%
Nc1nc(N)c(N=Nc2ccccc2)c(-c2ccccc2)n1,58.6%,51.1%,-0.588% (active),69.5%,72.4%,35.8%,46.9%,41.4%,42.6%,76.2%
COc1ccc(C#Cc2ccc(=O)oc2-c2cc(OC)c(OC)c(OC)c2)cc1O,30.7%,33.9%,40.1%,54.6%,39.7%,40.6%,24.5%,44%,41.4%,59%
Cc1ccccc1Nc1cc(O)c2c(=O)cc(-c3ccccc3)oc2c1,17.6%,69.9%,-5.66% (active),32.6%,36.2%,40.6%,23.5%,43.4%,30.9%,51.1%
O=C(Nc1cc(Cl)ccc1O)c1cccc(Nc2ccnc(C(F)(F)F)c2)c1,42.9%,87.4%,61.4%,44%,43.2%,28.2%,4.5% (active),15.5%,38.5%,88.1%
